In PubChem BioAssay AID1259249 (Broad Institute, 2017):
Values joined by “and” are separate entries in the source; they are usually repeats but may differ in a detail not shown here. Equal values may be shown once. In all, about 86,000 compounds went through this assay and about 220 (0.26%) were called active. Many of the other results were omitted from the sample, so actives are more common in it than they were. Values without a mark were called inactive.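 How the source made its calls: active means mean growth activity at or below -80% and every replicate also at or below -80%; inconclusive means mean at or below -80% but some replicate above -80%; inactive means mean growth activity above -80%.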

Assay: blockers of Clostridium difficile growth – HTS, primary screen (AID 1259249);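 further: 0% = DMSO wells and -100% = levofloxacin 16 µg/mL wells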
Details: Clostridium difficile clinical isolate growth, OD600, 24 h; stronger effect = lower value; screened at 16 µg/mL (by protocol)

Row | SMILES | growth activity, negative = inhibition
1 | CCCNC(=O)N1[C@@H]2CNC[C@H]1C2c1ccc(-c2cccc(C)c2)cc1 (stereo partly specified) | -6.26% and -5.23%
2 | CCNC(=O)C[C@H]1CC[C@@H]2[C@H](COc3ccc(NC(=O)Nc4cccc(Cl)c4)cc3C(=O)N2C)O1 | -2.43%
3 | CC(C)C#Cc1ccc2c(c1)O[C@@H](CN(C)C(=O)Nc1ccccc1)[C@H](C)CN([C@H](C)CO)S2(=O)=O | 3.59%
4 | COc1ccccc1C(=O)N1C[C@H]2[C@@H](c3ccccc31)[C@H](CO)N2C(=O)C1CC1 | -5.43%
5 | CN(C)C(=O)C[C@@H]1CC[C@H]2[C@@H](COC[C@H](O)CN2S(=O)(=O)c2ccccc2)O1 | 0.743% and 2.09%
6 | COC(=O)C[C@H]1C[C@H]2c3cc(NC(=O)Nc4ccccc4F)ccc3O[C@H]2[C@H](CO)O1 | 2.15%
7 | COCC#Cc1ccc([C@H]2[C@H]3CN(Cc4ccncc4)CCCCN3[C@H]2CO)cc1 | 13.5%
8 | COc1ccc(CN(C)C[C@@H]2OCCCC[C@H](C)Oc3ccc(NS(=O)(=O)c4ccc(F)cc4)cc3C(=O)N([C@H](C)CO)C[C@H]2C)cc1 | 8.17%
9 | COc1ccccc1NC(=O)N1CC(=O)N2[C@H](C1)[C@H](c1ccc(C#Cc3ccccc3)cc1)[C@@H]2CO | 12.6%
10 | COCc1cn(CC[C@H]2CC[C@H](NC(=O)Cc3cccnc3)[C@H](CO)O2)nn1 | 1.58%
11 | COc1ccc2c3c(n(C)c2c1)[C@H](CO)N(CC1CC1)CC31CCN(C(=O)c2ccccc2)CC1 | 22.3%
12 | O=C(C[C@@H]1CC[C@H](NS(=O)(=O)c2ccc(F)cc2)[C@@H](CO)O1)NCc1ccccc1F | -8.59%
13 | CNC[C@H]1OCCCC[C@H](C)Oc2ccc(NC(=O)Nc3ccc(C(F)(F)F)cc3)cc2C(=O)N([C@H](C)CO)C[C@@H]1C | 8.32%
14 | COc1ccccc1CN1CC[C@@H]2[C@@H](CO)Nc3ccc(C#Cc4ccccc4)cc3[C@@H]21 | -94.5% (active)
15 | CCC(=O)N1CC(=O)N2[C@@H](CO)[C@H](c3ccc(C#CC4CCCC4)cc3)[C@@H]2C1 | -2.43%
16 | COc1ccc(S(=O)(=O)N(C)C[C@@H]2OCCCC[C@H](C)Oc3ccc(NC(=O)Nc4ccccc4)cc3C(=O)N([C@H](C)CO)C[C@H]2C)cc1 | -1.33%
